Arbovirus anti: arbovirus infection inhibition. arbovirus infection cell-based antiviral screen. inhibition, % at 10 µM. hit rate 0.37% among 200,000. AID 1251; in the data active means inhibition above about 30%
MEKK3 PB1 HTS: MEKK3-MEK5 PB1 interaction, increase or decrease | Q99759 | bead-based flow cytometry, Alexa488-MEK5 binding to MEKK3; actives lie on both sides; 0 = blocked by unlabeled MEK5, 100 = vehicle | binding response (% of control), % at 10 µM | hit rate 1.4% among 290,000;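 active means binding response more than 3 SD above or below the average of its plate-row segment, actives on both sides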;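 further: Alexa488 bead fluorescence after subtracting the streptavidin-only scavenger bead signal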
Target sequence (Q99759 whole entry, looked up): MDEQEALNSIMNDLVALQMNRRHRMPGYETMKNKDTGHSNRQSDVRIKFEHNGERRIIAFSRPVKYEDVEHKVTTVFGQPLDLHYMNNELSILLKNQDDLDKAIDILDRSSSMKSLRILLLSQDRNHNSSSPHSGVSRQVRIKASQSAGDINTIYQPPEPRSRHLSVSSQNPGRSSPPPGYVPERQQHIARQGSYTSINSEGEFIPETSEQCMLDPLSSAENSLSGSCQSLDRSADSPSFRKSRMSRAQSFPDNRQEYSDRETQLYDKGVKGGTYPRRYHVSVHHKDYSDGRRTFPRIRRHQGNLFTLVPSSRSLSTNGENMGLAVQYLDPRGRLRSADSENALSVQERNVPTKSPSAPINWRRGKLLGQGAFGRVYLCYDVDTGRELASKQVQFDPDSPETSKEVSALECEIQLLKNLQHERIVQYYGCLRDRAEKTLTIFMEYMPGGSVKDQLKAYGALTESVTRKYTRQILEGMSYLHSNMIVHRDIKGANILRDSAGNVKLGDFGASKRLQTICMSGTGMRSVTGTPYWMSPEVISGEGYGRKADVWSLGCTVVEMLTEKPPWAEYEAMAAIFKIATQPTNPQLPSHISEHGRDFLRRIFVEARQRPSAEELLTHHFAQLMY
MEKK2 WT-MEK5: raises or lowers MEK5 binding to wildtype human MEKK2 PB1 domain; AID 1531; binding response (% of control), % at 10 µM; bead flow cytometry, Alexa488-MEK5 binding to MEKK2 WT; actives lie on both sides; hit rate 1.1% among 290,000; in the data active means binding response below about 67% or above about 130%
Pf gamet viab: kills late stage P. falciparum gametocytes. hit rate 0.065% among 150,000. inhibition, % at 10.9 µM. P. falciparum stage V gametocytes, ATP luminescence, 24 h. AID 743093;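 active means inhibition above the mean plus 3 SD of compounds within the control limits, set per campaign, cut at about 38% in these data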
MEKK2 mut-MEK5: signal of MEK5 binding to mutant human MEKK2 PB1 domain. bead flow cytometry, Alexa488-MEK5 binding to MEKK2 mutant. percent response, % at 10 µM. hit rate 0.35% among 290,000. AID 1530; in the data active means percent response above about 24%, passing the limit was not always enough
MEKK2wt confirm: raises or lowers MEK5 binding to wildtype human MEKK2, retest | shares compounds with MEKK3 PB1 HTS | bead flow cytometry, Alexa488-MEK5 binding to MEKK2 WT; actives lie on both sides | binding response (% of control), % at 10 µM | hit rate 2.4% among 5,900 | AID 1892; in the data active means binding response below about 16% or above about 210%; inactive means in between
MEKK2mut confirm: signal of MEK5 binding to mutant human MEKK2, retest | bead flow cytometry, Alexa488-MEK5 binding to MEKK2 mutant | shares compounds with MEKK3 PB1 HTS | hit rate 2% among 5,900 | percent response, % at 10 µM; in the data active means percent response mostly above about 71%, no sharp cut-off; inactive means mostly below about 38%;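 further: higher means compound restores mutant binding toward wildtype level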
MEKK3 confirm: confirmation of inhibitors of MEK5 binding to human MEKK3; shares compounds with MEKK3 PB1 HTS; bead flow cytometry, Alexa488-MEK5 binding to MEKK3; hits give low values; binding response (% of control), % at 10 µM; hit rate 1.8% among 5,900;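 active means binding response below 72% of control, or above a set upper limit, though filed actives all read lower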
Of the large screens only hits and unclear results are named; the others gave an inactive call (follow-up assays come after a bar, where shown); [ ] = another dose, or the depositor's remark. Hits are enriched below; roughly 2.4% of the tested compounds scored in any of these assays.

Nc1ccc2c(c1)Cc1ccccc1-2	MEKK3 PB1 HTS 133.0 | MEKK2wt confirm inactive | MEKK2mut confirm inactive | MEKK3 confirm inactive
Cc1ccc2c(c1)C1CN(C)CCC1N2C(=O)c1ccco1 (stereo not given)	MEKK3 PB1 HTS 71.0[inhibitor] | MEKK2wt confirm inactive | MEKK2mut confirm inactive | MEKK3 confirm inactive
Cn1c(CN2CCN(C(=O)COc3ccccc3)CC2)nc2cc([N+](=O)[O-])ccc21	MEKK3 PB1 HTS 152.0 (no result: Pf gamet viab) | MEKK2wt confirm inactive | MEKK2mut confirm inactive | MEKK3 confirm inactive
CC(=O)N1CC(=O)Nc2ccc(C)cc2C1c1ccccc1 (stereo not given)	none (no result: Arbovirus anti, Pf gamet viab)
CC(C)OCCCNC(=O)c1c(N)n(CC2CCCO2)c2nc3ccccc3nc12 (stereo not given)	none
Cc1ccc2c(c1)C(c1ccccc1)NCC(=O)N2 (stereo not given)	MEKK3 PB1 HTS 74.0[inhibitor] (no result: Pf gamet viab) | MEKK2wt confirm inactive | MEKK2mut confirm inactive | MEKK3 confirm inactive
CCN1C(=O)C(=C/C=C/c2ccco2)C(=O)N(CC)C1=S	MEKK2 WT-MEK5 59.0[inhibitor] | MEKK2wt confirm inactive | MEKK2mut confirm inactive | MEKK3 confirm inactive
c1ccc2c(CN3CCCCCCC3)c[nH]c2c1	none (no result: MEKK3 PB1 HTS, MEKK2 WT-MEK5, MEKK2 mut-MEK5)
CCCNC(=O)c1c(N)n(CC2CCCO2)c2nc3ccccc3nc12 (stereo not given)	MEKK3 PB1 HTS 123.0 | MEKK2wt confirm inactive | MEKK2mut confirm inactive | MEKK3 confirm inactive
O=c1[nH]c(=S)[nH]c(O)c1/C=C1/C=c2ccccc2=N1	none (no result: Arbovirus anti)
Cc1nc2c(-c3ccccc3)c(C)nn2c(C)c1CCC(=O)N1CCC2(CC1)OCCO2	MEKK3 PB1 HTS 44.0[inhibitor] | MEKK2wt confirm inactive | MEKK2mut confirm inactive | MEKK3 confirm inactive
C[C@]12C=CC(=O)C=C1CC[C@@H]1C2CC[C@]2(C)OC(=O)CCC12 (stereo not given in full)	none (no result: Arbovirus anti, Pf gamet viab)
OC(CNCCc1c[nH]c2ccccc12)c1ccccc1 (stereo not given)	none (no result: Arbovirus anti, Pf gamet viab)
Cc1nc2cc(-c3cccc(F)c3)nn2c(C)c1CCC(=O)N1CCC2(CC1)OCCO2	none
CCN(C(=O)Oc1ccccc1)c1ccc(C(O)(C(=O)OC)C(F)(F)F)cc1 (stereo not given)	none
CCN1C(=O)NC(=O)/C(=C/c2cc(C)n(-c3sc(C)c(C)c3C#N)c2C)C1=O	MEKK3 PB1 HTS 130.0 (no result: Pf gamet viab) | MEKK2wt confirm inactive | MEKK2mut confirm inactive | MEKK3 confirm inactive
CC[n+]1c(/C=C/N(C)c2ccccc2)sc2ccc(Cl)cc21	MEKK2 WT-MEK5 54.0[inhibitor] (no result: Pf gamet viab) | MEKK2wt confirm inactive | MEKK2mut confirm inactive | MEKK3 confirm inactive
O=S(=O)(c1ccc(Cl)cc1)N1CCCCC1c1cccnc1 (stereo not given)	MEKK3 PB1 HTS 130.0 | MEKK2wt confirm inactive | MEKK2mut confirm inactive | MEKK3 confirm inactive
Cc1cccc2c1=NC(=O)/C(=C/c1c(O)[nH]c(=O)[nH]c1=O)C=2	MEKK3 PB1 HTS 147.0 (no result: Pf gamet viab) | MEKK2wt confirm inactive | MEKK2mut confirm inactive | MEKK3 confirm inactive
O=c1[nH]c(=S)n(C2CC2)c(O)c1C=NCCc1ccccc1	none (no result: Arbovirus anti)
COc1ccccc1N1CCN(C2CCCN(C(=O)COc3ccccc3Cl)C2)CC1 (stereo not given)	none (no result: Arbovirus anti, Pf gamet viab)
Fc1ccc(CCNCc2cccc(Cl)c2)cc1	MEKK3 PB1 HTS 75.0[inhibitor] (no result: Pf gamet viab) | MEKK2wt confirm inactive | MEKK2mut confirm inactive | MEKK3 confirm inactive
Cc1ccc(CC(=O)N2CCN(C)CC2)cc1	none (no result: Arbovirus anti)
COc1cccc(N2C(=O)NC(=O)/C(=C/c3ccc4c(c3)Cc3ccccc3-4)C2=O)c1	none
c1ccc2c(CN3CCN(C4CCCCC4)CC3)c[nH]c2c1	MEKK2 WT-MEK5 168.0, MEKK2 mut-MEK5 44.0 (no result: Pf gamet viab) | MEKK2wt confirm inactive | MEKK2mut confirm inactive | MEKK3 confirm inactive
Cc1cccc(-n2c(-c3cccs3)nc3ccccc3c2=O)c1	MEKK3 PB1 HTS 130.0 | MEKK2wt confirm inactive | MEKK2mut confirm inactive | MEKK3 confirm inactive
CCOC(=O)c1c(-n2c(C)cc(/C=C3/C(=O)NC(=O)N(CC)C3=O)c2C)sc2c1CCCC2	none (no result: Arbovirus anti, Pf gamet viab)
